Among the data in ChEMBL document CHEMBL3433997, “St. Jude Leishmania screening dataset” (2016) are inhibition values, retold here.

Each structure is given as a SMILES string. Values joined by “and” are separate entries in the source; they are usually repeats but may differ in a detail not shown here. Equal values may be shown once.

Common to all, as to format: functional
For test [1], the target named is Solute carrier family 2, facilitated glucose transporter member 1 (Homo sapiens) (UniProt P11166). In words: ST_JUDE_LEISH: Cytotoxicity at 2uM final concentration against transgenic Leishmania Mexicana promastigotes LmGLUT1 that are glucose transport deficient and complemented with the human glucose transporter GLUT1. Activity is measured by DNA content using SYBR green in vitro.

Test [2] has as its target Hexose transporter 1 (Plasmodium falciparum) (UniProt O97467). In words: ST_JUDE_LEISH: Cytotoxicity at 2uM final concentration against transgenic Leishmania Mexicana promastigotes LmPfHT that are glucose transport deficient and complemented with the Plasmodium falciparum hexose transporter. Activity is measured by DNA content using SYBR green in vitro.
The target in test [3] is Glucose transporter (Leishmania mexicana) (UniProt O61059). The experiment in a line: ST_JUDE_LEISH: Cytotoxicity at 2uM final concentration against transgenic Leishmania Mexicana promastigotes LmGT2 that are glucose transport deficient and complemented with the L. Mexicana glucose transporter 2. Activity is measured by DNA content using SYBR green in vitro.

Solute carrier family 2, facilitated glucose transporter member 1 (Homo sapiens), sequence (P11166 whole entry): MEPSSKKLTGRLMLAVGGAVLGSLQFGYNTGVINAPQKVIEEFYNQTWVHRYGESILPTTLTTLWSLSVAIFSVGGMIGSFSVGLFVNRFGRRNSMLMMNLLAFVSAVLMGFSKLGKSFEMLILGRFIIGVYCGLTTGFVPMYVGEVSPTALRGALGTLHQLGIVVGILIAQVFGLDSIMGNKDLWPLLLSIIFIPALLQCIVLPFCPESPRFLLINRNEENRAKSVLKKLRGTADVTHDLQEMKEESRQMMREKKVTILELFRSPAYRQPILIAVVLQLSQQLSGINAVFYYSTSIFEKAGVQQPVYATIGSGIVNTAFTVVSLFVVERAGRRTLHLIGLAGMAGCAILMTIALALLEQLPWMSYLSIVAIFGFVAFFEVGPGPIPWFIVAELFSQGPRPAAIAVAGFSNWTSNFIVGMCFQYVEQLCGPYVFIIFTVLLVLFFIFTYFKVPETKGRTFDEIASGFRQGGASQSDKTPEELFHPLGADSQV

For the compound `CCOc1ccc2[nH]c(C)cc(=NN=Cc3ccccc3Cl)c2c1`, the inhibition (usually the relative decrease from the control value, in per cent) worked out at 12.3% in test [1], 8.94% in test [2] and 5.71% in test [3].
The matching figures for `O=C(/C=C/c1ccc(Cl)c(Cl)c1)NCCCCCN1CC[C@H](NC(=O)c2ccc3c(c2)OCO3)C1`: 5.7%, 5.13% and 3.74%.
In the case of `Cc1cccc(CNc2nc(C)cc(N[C@@H](CC(C)C)C(=O)NCCOc3ccccc3)n2)c1`, the inhibition in test [1] was 4.29%; in test [2] it was 5.38%; in test [3] it was 2.08%.
The matching figures for `Cc1cccc2nc(-c3cccc(-c4ccc(C(=O)NCc5nccn5C)cc4)c3)[nH]c12`: 1.94%, 3.7% and 1.69%.
The matching figures for `Oc1ccc(Nc2nc(NCC3CCCO3)c3ccccc3n2)cc1` (stereo not drawn): 7.56%, 6.25% and 1.86%.
The matching figures for `COc1cccc(OC)c1OCCCOc1c(C)nc(N)nc1N`: 0.61%, 1.79% and 0.4%.
Regarding `Cc1ccc(CNc2cc(C(F)(F)F)nc(-c3ccc(S(C)(=O)=O)cc3)n2)cc1`, the inhibition in test [1] is 9.86%; in test [2], 11.2%; in test [3] it was 9.59%.
For `COc1ccc(NC(=O)N2CCCN(CCCCCNC(=O)/C=C/c3ccc(C(F)(F)F)cc3)CC2)cc1Cl`, the inhibition in test [1] is -0.26%; in test [2] it was -1.14%; in test [3], 2.8%.
For `CN1CCN(CCCN(Cc2cccc(-c3ccc(CNC4CCCC4)cc3)c2)C(=O)CCC2CCCC2)CC1`, in that order: 17.4%, 8.03% and 3.62%.
For `CCOc1cc(C(=O)NC2CC(C)(C)NC(C)(C)C2)ccc1-c1nc2cc(Cl)ccc2[nH]1`, in that order: 1.25%, 1.71% and 1.1%.
The matching figures for `CC(C)(C)c1ccc(-c2cc(C(=O)N[C@@H](CO)C(=O)O)on2)cc1.CC(C)(C)c1ccc(-c2nocc2C(=O)N[C@@H](CO)C(=O)O)cc1`: 4.07%, 3.4% and 6.48%.
Turning to `COc1cc(N)c(Cl)cc1C(=O)NCC1CCN(c2nc(C)cc(C)n2)CC1`, the results for the inhibition in test [1], in test [2] and in test [3] were 1.37%, 0.61% and -0.76%, respectively.
On to `CSc1ccc(CN2CCC(NC(=O)c3ccc(-c4cccc(C(F)(F)F)c4)s3)CC2)cc1`, for which the figures for the inhibition in test [1], in test [2] and in test [3] were 3.18%, 0.48% and 3.3%, respectively.
With `CN1CCN(c2ccnc3ccc(NC(=O)Nc4ccccc4Br)cc23)CC1`, the inhibition in test [1] was -3.53%; in test [2], -0.8%; in test [3] it was 0.11%.
The matching figures for `COc1ccc(CNCc2cccc(-c3cccc(-c4nc5cc(C(F)(F)F)ccc5[nH]4)c3)c2)cc1`: 5.4%, 4.65% and 3.48%.
With `O=C(/C=C/c1ccc(Cl)c(Cl)c1)NCCCCCN1CCC(c2c[nH]c3ccccc23)C(O)C1` (stereo not drawn), the inhibition is 0.14% and 4.45% in test [1]; 0.8% and 4.3% in test [2]; 2.14% and 3.3% in test [3].
`CCN(CC)CCN(Cc1ccc(-c2ccc(C(F)(F)F)cc2)cc1)C(=O)Cn1c(SCc2ccc(F)c(F)c2F)nc(=O)c2c1CCC2`: the inhibition in test [1] was found to be 2.57%; in test [2], 4.02%; in test [3], 3.4%.
The matching figures for `Cc1nnnn1-c1ccc(C(=O)N2CCC3(CC2)CN(Cc2ccc(Cl)c(Cl)c2)C(=O)O3)cc1`: 8.95%, 8.51% and 6.87%.
For `Cc1nc(-c2cccc(Nc3nccc(NCC(O)c4ccc(C(F)(F)F)cc4)n3)c2)cs1` (stereo not drawn), the figures for the inhibition in test [1], in test [2] and in test [3] were 1.28%, 1.67% and -0.68%, respectively.
The matching figures for `O=[N+]([O-])c1cccc(CNCC2CCN(CCc3ccccc3)CC2)c1`: 2.35%, 1.86% and 2.16%.
For `CC1CCCCN1CCCNc1ncc2c(-c3ccc(NC(=O)Nc4cc(C(F)(F)F)ccc4F)c(F)c3)nn(C)c2n1` (stereo not drawn), in that order: 1.38%, -0.99% and 0.83%.
As to `COc1ccc(Oc2ccc(Nc3ccnc4ccc(C(F)(F)F)cc34)cc2)cc1OC`, the values for the inhibition in test [1], in test [2] and in test [3] were 7.8%, 6.26% and 12.3%, respectively.
For `N=C(N)NC(=O)Nc1ccc(Cl)c([N+](=O)[O-])c1`, in that order: 0.49%, 0.63% and 0.37%.
On to `Cc1ccc(C2(CN3CCC(NC(=O)c4n[nH]cc4Cl)CC3)CCCCC2)cc1`, for which the inhibition in test [1] is -1.34%; in test [2] it was 0.31%; in test [3], -0.37%.
Turning to `C(=NNc1nc2ccccc2[nH]1)c1ccccc1OCc1ccccc1`, the inhibition came to 4.25% in test [1], 6.99% in test [2] and 3.06% in test [3].
For `Nc1nc(N)c2c(ccc3nn(Cc4ccccc4)cc32)n1`, in that order: -0.49%, 0.59% and -0.15%.
The matching figures for `COc1ccccc1CN1CCC(CNC(=O)c2cc(-c3ccc(N(C)C)cc3)cs2)C1` (stereo not drawn): 15.2%, 11.8% and 10.9%.
For `CN(C)c1ccc(CN2CCCCC(NC(=O)c3cc(-c4ccccc4F)cs3)C2)cc1` (stereo not drawn), in that order: -0.57%, -0.62% and -7.76%.
Consider `O=C(Nc1ccccc1)N1CCOC(CCN2CCC(F)(F)CC2)(c2ccc(Cl)c(Cl)c2)C1` (stereo not drawn), for which the inhibition in test [1] turned out to be 2.76%; in test [2], 4.85%; in test [3], 1.24%.
As for `FC(F)(F)c1ccc2c(NN=Cc3cccc(Cl)c3)ccnc2c1`, the results for the inhibition in test [1], in test [2] and in test [3] were 5.93%, 5.5% and 3.57%, respectively.
For `Cc1ccc(N(CCC(=N)N)Cc2ccccc2)cc1`, the inhibition in test [1] was found to be 8.97%; in test [2] it was 3.59%; in test [3], 4.68%.
For the compound `COc1cc(Nc2nccc(N3CCC(NC(=O)C(C)c4ccc(Cl)cc4)C3)n2)cc(OC)c1OC` (stereo not drawn), the inhibition in test [1] is 0.95%; in test [2], -0.55%; in test [3], 1.19%.
Regarding `CCCCN1CCN(CCCCNc2c3ccccc3nc3ccccc23)CC1`, the figures for the inhibition in test [1], in test [2] and in test [3] were 36.8%, 43.1% and 22%, respectively.
In the case of `O=C(NCCN1CCCC1)c1cccc(-c2ccc(-c3nc4ccccc4[nH]3)cc2)c1`, the inhibition in test [1] was found to be 3.79%; in test [2], 5.32%; in test [3], 4.26%.
On to `Cc1ccc(S(=O)(=O)N2CCN(C(=O)c3cc(-c4ccccc4)n[nH]3)CC2)cc1`, for which the values for the inhibition in test [1], in test [2] and in test [3] were 4.96%, 2.9% and 2.37%, respectively.
The matching figures for `Cc1cc(Nc2cccc(C(F)(F)F)c2)nc(Nc2cccc(C(F)(F)F)c2)n1`: 4.73%, 4.81% and -0.49%.
